Cytotoxicity call data for 42 compounds are collected here from the antibiotic and cytotoxicity screens of Wong et al. (2023).

Hit rate of the full screen: of about 39,000 compounds, about 3,300 (8.5%) were called active. The sample as a whole holds a higher share of actives than the screen did.

This experiment concerns HepG2. In words: cytotoxicity call (relative viability < 0.9). The note with it: 10 µM.
As to `C[C@H](CO)N1C[C@H](C)[C@H](CN(C)Cc2cccc(C(F)(F)F)c2)Oc2ncc(-c3ccccc3)cc2C1=O`, the cytotoxicity call was “inactive”.

On to `O=C1C(NS(=O)(=O)c2ccc(Br)cc2)=C(c2ccc(OC(F)(F)F)cc2)C(=O)c2ccccc21`, for which the cytotoxicity call was “inactive”.

Take `COc1ccc2c3c(n(c2c1)C)[C@H](CO)N(C[C@]13CN(CC2CCOCC2)C1)C(=O)Cc1ccccn1`: the cytotoxicity call was “inactive”.

In the case of `C[C@H]1CN([C@@H](C)CO)C(=O)Cc2cc(NS(=O)(=O)c3ccccc3)ccc2O[C@@H]1CN(C)Cc1ccc(Oc2ccccc2)cc1`, the cytotoxicity call was “inactive”.

As for `COc1ccc(S(=O)(=O)N[C@H]2CC[C@H](CC(=O)N3CCC(Cc4ccccc4)CC3)O[C@@H]2CO)cc1`, the cytotoxicity call was “inactive”.

As for `C[C@@H]1CN([C@@H](C)CO)C(=O)c2cccc(NC(=O)C3CCOCC3)c2O[C@H]1CN(C)S(=O)(=O)c1cn(C)cn1`, the cytotoxicity call was “inactive”.

As to `C[C@@H]1CN([C@@H](C)CO)C(=O)c2cccc(NC(=O)c3ccc(-c4nccs4)cc3)c2O[C@@H]1CN(C)Cc1ccc(-c2ccccc2)cc1`, the cytotoxicity call was “active”.

As to `O=C(C[C@@H]1CC=CCC[C@H](Cc2ccc(F)cc2)C(=O)OC[C@H](Cc2c[nH]c3ccccc23)NC1=O)N[C@H](CO)Cc1ccccc1`, the cytotoxicity call was “active”.

In the case of `Cc1nc(-c2ccncc2)sc1CN`, the cytotoxicity call is “inactive”.

As to `CNC(=O)C(=O)NC[C@H]1OCCN1S(=O)(=O)c1ccccc1`, the cytotoxicity call was “inactive”.

For `O=C(C[C@@H]1C[C@H]2c3cc(NS(=O)(=O)c4ccc(F)cc4)ccc3O[C@H]2[C@H](CO)O1)NCc1ccccc1`, the cytotoxicity call was “inactive”.

With `CCC(CC)c1nc(Nc2ccccc2)c2ccccc2n1`, the cytotoxicity call is “inactive”.

In the case of `C[C@@H]1CCCCO[C@@H](CN(C)Cc2ccc(Cl)c(Cl)c2)[C@@H](C)CN([C@@H](C)CO)C(=O)c2cc(NS(=O)(=O)c3cccs3)ccc2O1`, the cytotoxicity call was “active”.

Consider `COc1ccc(NC(=O)Nc2ccc3c(c2)C(=O)N([C@@H](C)CO)C[C@@H](C)[C@@H](CN(C)S(=O)(=O)c2ccccc2)OCCCC[C@@H](C)O3)cc1`, for which the cytotoxicity call was “inactive”.

`N#CCC(=O)Nc1ccncc1`: the cytotoxicity call is “inactive”.

For `CN1CCN(C(=O)C[C@@H]2CC[C@H]3[C@@H](COC[C@H](O)CN3Cc3ccc(Oc4ccccc4)cc3)O2)CC1`, the cytotoxicity call is “inactive”.

Take `C[C@@H]1CN([C@H](C)CO)C(=O)Cc2cc(NS(=O)(=O)c3ccc(F)cc3)ccc2O[C@@H]1CN(C)C(=O)Nc1cccc2ccccc12`: the cytotoxicity call was “inactive”.

As to `CCOC(=O)c1c(CN2CCN(Cc3ccccc3)CC2)n(-c2ccccc2)c2cc(Br)c(O)cc12`, the cytotoxicity call is “inactive”.

On to `C[C@@H]1CN([C@@H](C)CO)C(=O)Cc2cc(NS(=O)(=O)c3cccs3)ccc2O[C@H]1CN(C)Cc1ccncc1`, for which the cytotoxicity call is “inactive”.

Consider `COc1ccccc1C#Cc1cnc2c(c1)C(=O)N([C@@H](C)CO)C[C@@H](C)[C@H](CN(C)C(=O)c1ccc3c(c1)OCO3)O2`, for which the cytotoxicity call was “inactive”.

Consider `Cc1ccc(S(=O)(=O)Nc2ccc3c(c2)CC(=O)N([C@@H](C)CO)C[C@H](C)[C@@H](CN(C)S(=O)(=O)c2cccs2)O3)cc1`, for which the cytotoxicity call was “inactive”.

Consider `CCN(CC)CCNc1ccc(COc2cccc(/C=C(C)/C=C/C(=O)NO)c2)c2sc3ccccc3c(=O)c12`, for which the cytotoxicity call was “inactive”.

For the compound `Cc1ccc(S(=O)(=O)N(C)C[C@@H]2Oc3cc(C#Cc4ccncc4)ccc3S(=O)(=O)N([C@@H](C)CO)C[C@@H]2C)cc1`, the cytotoxicity call was “active”.

Regarding `C[C@@H]1CN([C@@H](C)CO)C(=O)c2c(c3ccccc3n2C)-c2ccccc2CO[C@@H]1CN(C)C(=O)Nc1ccccc1`, the cytotoxicity call was “inactive”.

Take `O=C(NCCN1CCOCC1)[C@]1(CCS(=O)(=O)c2ccccc2)N=C(c2ccc(OCCCO)cc2)O[C@@H]1c1ccccc1`: the cytotoxicity call is “inactive”.

In the case of `COCCNC(=O)c1ccc(N2C[C@H]3C[C@@H](C2)c2cccc(=O)n2C3)c(NC(=O)c2ccc(OC)cc2)c1`, the cytotoxicity call is “inactive”.

As to `C[C@H](CO)N1C[C@H](C)[C@@H](CN(C)C(=O)NC2CCCCC2)OCCCC[C@H](C)Oc2ccc(NS(=O)(=O)c3ccc(F)cc3)cc2C1=O`, the cytotoxicity call was “inactive”.

With `C[C@@H]1CN([C@H](C)CO)C(=O)c2cc(NC(=O)Cc3ccccc3)ccc2O[C@@H](C)CCCCO[C@H]1CN(C)C(=O)Nc1ccc(F)cc1`, the cytotoxicity call is “inactive”.

With `COc1cccc(S(=O)(=O)Nc2ccc3c(c2)[C@H]2C[C@@H](CC(=O)NCc4ccccc4F)O[C@H](CO)[C@H]2O3)c1`, the cytotoxicity call is “inactive”.

As for `N[C@H](C(=O)O)c1ccc(C(=O)O)c(O)c1`, the cytotoxicity call was “inactive”.

As for `O=C1O[C@H](c2ccccc2)[C@H](c2ccccc2)N2[C@H]1[C@@H](C(=O)Nc1nc3ccccc3s1)[C@]1(C(=O)Nc3ccc(C#CC4(O)CCCCCC4)cc31)[C@H]2c1ccccc1OCCO`, the cytotoxicity call is “inactive”.

Turning to `COc1ccc(NC(=O)Nc2ccc3c(c2)CC(=O)N([C@H](C)CO)C[C@@H](C)[C@@H](CN(C)CC2CCCCC2)O3)cc1`, the cytotoxicity call was “active”.

As for `c1ccc(-c2nc3ccccc3o2)cc1`, the cytotoxicity call is “inactive”.

`CO[C@@H]1CN(C)C(=O)c2ccc(NC(=O)C3CC3)cc2OC[C@H](C)N(C(=O)Cc2ccccn2)C[C@@H]1C`: the cytotoxicity call was “inactive”.

As to `Oc1c(Cl)cc(Cl)cc1Sc1cc(Cl)cc(Cl)c1O`, the cytotoxicity call is “active”.

As to `N=C(N)NCCCCNC(=N)N`, the cytotoxicity call is “active”.

In the case of `COc1ccc(NC(=O)Nc2cccc3c2O[C@H](CN(C)C(=O)Nc2ccc(C(F)(F)F)cc2)[C@@H](C)CN([C@@H](C)CO)C3=O)cc1`, the cytotoxicity call was “inactive”.

Turning to `Cc1ccc(S(=O)(=O)Nc2ccc3c(c2)C(=O)N([C@@H](C)CO)C[C@@H](C)[C@H](CN(C)C(=O)c2ccccc2)OCCCC[C@H](C)O3)cc1`, the cytotoxicity call was “inactive”.

For `C[C@@H]1CN([C@@H](C)CO)C(=O)Cc2cc(NC(=O)NC3CCCCC3)ccc2O[C@H]1CN(C)S(C)(=O)=O`, the cytotoxicity call was “active”.

In the case of `C[C@@H]1CN([C@@H](C)CO)C(=O)c2cc(C#CCN(C)C)cnc2O[C@H]1CN(C)S(=O)(=O)c1cn(C)cn1`, the cytotoxicity call was “inactive”.

As to `CC(C)NC(=O)N(C)C[C@@H]1Oc2ccc(NC(=O)CCC(F)(F)F)cc2C(=O)N([C@H](C)CO)C[C@@H]1C`, the cytotoxicity call is “inactive”.

As to `C[C@@H]1CN([C@@H](C)CO)C(=O)c2cc(NS(=O)(=O)c3ccccc3)ccc2O[C@@H](C)CCCCO[C@@H]1CN(C)C(=O)Nc1cccc2ccccc12`, the cytotoxicity call is “inactive”.
